Measurements: PubChem BioAssay (NCI)
Compounds without any hit were thinned out: in the full panel of roughly 83,000, 20% have a hit.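 Activity criterion: percent growth below 10, measured after cells in 96-well plates were exposed to a single compound concentration for 48 hours.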 Values without a mark were called inactive. The source made the active and inactive calls.

Test system: HL-60(TB) leukemia
Test: NCI-60 one-dose screen, 48 h (100 = growth as untreated, 0 = no growth, -100 = all killed)
Conditions: 10 µM unless noted

Compound | growth
COc1ccc2c(c1)CC[C@@H]1[C@@H]2CC[C@]2(C)C3C(=CCC4C(=O)N(c5ccccc5)C(=O)C43)C[C@@H]12 (stereo not given in full) | 81.6%
N#Cc1c(-c2ccccc2)nc2c(c(-c3ccccc3)nn2-c2ccccc2)c1-c1ccc(N2CCOCC2)cc1 | 65.4%
CCCCNC(=O)NS(=O)(=O)Cc1ccccc1 | 88.1%
CCCCCCCCCCNC(=O)CI | 19.3%
NC(=O)c1c(Nc2ccccc2)nn2cc(-c3nc4ccccc4s3)c(N)nc12 | 101%
Nc1nonc1-n1nncc1-c1cccnc1 | 134%
CS(=O)(=O)CCNCc1ccc(-c2ccc3ncnc(Nc4ccc(OCc5cccc(F)c5)c(Cl)c4)c3c2)o1 | 20.3%
COc1ccccc1N1CCCSC1=Nc1ccccc1 | 50.1%
Cc1ccc(Oc2c(/C=N/NC(=O)Cn3c(=O)sc4ccccc43)c(C)nn2-c2ccccc2)cc1 | 4.2% (active)
CCCCCCNC(=O)Oc1ccc(/C(=C(\C)c2ccccc2)c2ccc(OCCN(CC)CC)cc2)cc1 | 9.56% (active)
CCOC(=O)c1ccc(-c2ccc3cc(OC)ccc3c2)nc1C | 91.2%
Cc1ccc(S(=O)(=O)c2nc(-c3ccccc3)oc2Sc2nc3ccccc3s2)cc1 | 71.9%
CCC1NC(=O)C(NC(=O)c2ncccc2O)C(C)OC(=O)C(c2ccccc2)NC(=O)C2CC(=O)CCN2C(=O)C(Cc2ccc(N(C)C)cc2)N(C)C(=O)C2CCCN2C1=O (stereo not given) (tested in a mixture with another compound) | 42.5%
CC(=O)N1N=C(c2ccc(Nc3nc(Nc4ccc(F)cc4)nc(Nc4ccc(Cl)cc4)n3)cc2)CC1c1ccc(N(C)C)cc1 (stereo not given) | 19%
Oc1c(I)cc(I)cc1CNCc1ccccn1 | 20.2%
O=C1Nc2c(ccc(Cl)c2Cl)/C1=C\c1ccc(C(F)(F)F)cc1 | 51.8%
Cc1cc2ccccc2c2cc3ccccc3cc12 | 49.4%
CCOC(=O)c1ccccc1NC(c1ccccc1)c1ccc2cccnc2c1O (stereo not given) | 3.54% (active)
COc1ccc(OC)c(/C=C/C(=O)N/N=C/c2ccccc2)c1 | 46.3%
C#CC#CC#CC#CC#CC#CC#CC#CC[C@H]1OC[C@@H](COC(=O)O[C@@H](C(=O)O[C@H]2C[C@@]3(O)[C@@H](OC(=O)c4ccccc4)[C@@H]4[C@]5(OC(C)=O)CO[C@@H]5C[C@H](O)[C@@]4(C)C(=O)[C@H](OC(C)=O)C(=C2C)C3(C)C)[C@@H](NC(=O)c2ccccc2)c2ccccc2)O1 | 6.5% (active)

Compound | growth
COc1cc(OC)c(C(=O)C(CN(C)C)CN(C)C)cc1OC | -63.5% (active)
COc1cccc(C(c2cc3c(cc2O)OCO3)N2CCOCC2)c1OC (stereo not given) | 97.1%
C#CCO[C@H]1CC(CC#C)(CC#C)C(=O)[C@@H]2[C@H]1[C@H]1C[C@@H]3[C@@]4(C)CCC[C@@](C)(C(=O)OC)[C@@H]4CC[C@@]23C=C1C(C)C | 54.8%
CCCCCCCC/C=C\CCCCCCCCOc1ccc(CC(=O)NCC[N+](C)(C)C)cc1 | -35.7% (active)
Nc1n[nH]c2ccc([C@@H]3Nc4cc5[nH]ncc5cc4[C@H]4C5CCC(C5)[C@@H]34)cc12 (stereo not given in full) | -8.95% (active)
O=C(CCNNC(=O)c1ccncc1)NCc1ccccc1 | 70.1%
CC(=O)[C@H]1CC[C@]2(C)[C@@H]1CC[C@@H]1[C@@]3(C)C/C(=C/c4cccnc4)C(=O)C(C)(C)[C@@H]3CC[C@]12C | 8.47% (active)
O=C(Cc1nc2cc(Cl)c(Cl)cc2nc1CC(=O)c1cccnc1)c1cccnc1 | 39.6%
CC/C=C\CCC/C=C1/C(=O)C=C[C@@H]1C/C=C\CCCC(=O)OC | -9.11% (active)
COc1cc2c(cc1O)CC[C@@H]1C2CC[C@@]2(C)C1CC[C@@H]2O (stereo not given in full) | -3.13% (active)
C=C(C)Cn1c(SCC(=O)c2cccs2)nc2sc3c(c2c1=O)CCCC3 | 63.2%
CC[C@H](Nc1nc(N)nc(C)c1C#N)c1nc2cccc(NCCCCCC(=O)NO)c2c(=O)n1-c1ccccc1 | 39.7%
c1ccc(-c2nc(N3CCCNCC3)c3nc(-c4ccccc4)oc3n2)cc1 | -34.6% (active)
Cc1nn(-c2ccc(-c3ccc(OC(F)(F)F)cc3)cc2)c2nc(-c3ccccc3)nc(N)c12 | 100%
Oc1c(I)cc(I)cc1CN(Cc1ccccn1)Cc1ccccn1 | 2.58% (active)
O=C1NC(=O)/C(=C\c2ccccc2)C2=C1CCCC2 | -33.3% (active)
CCN(CC)CCNC(Cc1ccccc1)c1ccc(OCc2ccccc2)cc1 (stereo not given) | 46.8%
Cc1ccc(S(=O)(=O)Oc2ccc3sc4c(CO)ccc(NCCN(C)C)c4c(=O)c3c2)cc1 | -51.1% [100 µM] (active)
C#C[C@@]1(O)[C@@H](CO)O[C@@H](n2cnc3c(-c4ccccc4)ncnc32)[C@@H]1O | 102%
O=C(NCCc1ccccn1)OCc1nc2nc(Cl)nc(N3CCOCC3)c2[nH]1 | -47.6% (active)
